Experimental findings from PubChem BioAssay (Tox21) are described below.

Unmarked numbers belong to inactive results. Results filed as inconclusive are left out. Calls of active or inactive are those of the source. Unless noted, the call rests on the fitted dose curve; in most records, active means well fitted curve in the direction sought with a large enough effect in the repeat runs; inconclusive means weak or mixed curves; inactive means no such curve, though single readings can be large; an effect the other way counts as inactive or inconclusive.

Assay [1] can be described thus: qHTS assay to identify small molecule antagonists of the androgen receptor (AR) signaling pathway using the MDA cell line in the presence of 0.5 nM R1881 - cell viability counter screen (AID 1259242). Further: nearly all actives have a fitted effect of over 45% in size. The procedure, abridged:
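Counter screen for cytotoxicity run in the same wells as the AR antagonist reporter screen: MDA-kb2 cells were treated 16 hr with test compounds and 0.5 nM R1881, then live-cell protease activity was measured by fluorescence.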
On the technique in general: qHTS replaces the single test concentration by a dilution series.

The nature of assay [2]: qHTS assay to identify small molecule phospholipidosis (PLD) inducers (AID 1259344; active means well fitted curve in the direction sought with a large enough effect; an effect the other way counts as inactive or inconclusive). The procedure, abridged: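 Fluorescent phospholipid staining (LipidTOX Red) measured by automated microscopy in fixed HepG2 cells after 24 h treatment; nuclei counterstained with Hoechst 33342; amiodarone as reference inducer.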
Assay [3] in a line: qHTS assay to identify small molecule HDAC inhibitors (AID 1259364). Further: top concentration of the series differs between compounds; nearly all actives have a fitted effect of over 45% in size. Summed up: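 Luminescence from a cell-permeant luminogenic class I/II HDAC substrate reports endogenous deacetylase activity in intact HCT-116 cells treated with compounds for 2 h.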
The nature of assay [4]: qHTS assay to identify small molecule HDAC inhibitors - cell viability counter screen (AID 1259365). Further: series mostly up to about 92 µM; nearly all actives have a fitted effect of over 50% in size. The procedure, abridged:
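To flag cytotoxic hits, 1,500 wild-type HCT-116 cells per well, plated the day before, receive test compounds for 2hr at 37 C before CellTiter-Glo reagent and a luminescence read.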

Assay [5] can be described thus: qHTS assay to identify small molecule agonists of the sonic hedgehog signaling (Shh) pathway - cell viability counter screen (AID 1259366). Further: nearly all actives have a fitted effect of over 50% in size. The procedure, abridged:
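Fluorescence from CellTiter-Fluor reports live cells in this counter screen. NIH/3T3-derived Gli1-Luc reporter cells receive test compounds for 24hr at 37C; reagent goes in at 23hr.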

Assay [6] can be described thus: qHTS assay to identify small molecule antagonists of the sonic hedgehog signaling (Shh) pathway - cell viability counter screen (AID 1259367). Further: nearly all actives have a fitted effect of over 55% in size. The procedure, abridged:
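Using CellTiter-Fluor, viability of Gli1-Luc reporter 3T3 cells is read by fluorescence in the wells used for the Shh luciferase assay. Treatment lasts 23 hr with conditioned medium, then reagent 1 hr at 37C.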

Assay [7] is described as follows: qHTS assay to identify small molecule agonists of the sonic hedgehog signaling (Shh) pathway (AID 1259368; calls by dose curve;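 further: NIH/3T3-derived 3T3Gli1-Luc cells carrying a stable Gli1-driven firefly luciferase reporter; series mostly up to about 92 µM; nearly all actives have a fitted effect of over 15% in size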). Summed up:
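3T3Gli1-Luc (NIH/3T3 clone, stable Gli1-Luc); 4 hr pre-incubation, then cpd in DMSO 24 hr, 37 C/5% CO2; luciferase reagent 30 min RT; luminescence.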

The nature of assay [8]: qHTS assay to identify small molecule antagonists of the sonic hedgehog signaling (Shh) pathway (AID 1259369; calls by dose curve; further: nearly all actives have a fitted effect of over 45% in size). The procedure, abridged:
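3T3Gli1-Luc, conditioned-medium-stimulated, 24hr cpd, 37C/5% CO2; Gli1-driven firefly Luc luminescence after 30min RT with luciferase reagent. Cells plated 4hr before cpd.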

Assay [9] is described as follows: qHTS assay to identify small molecule agonists of the androgen receptor (AR) signaling pathway in the presence of an antagonist - cell viability counter screen (AID 1259379).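 Further: MDA-kb2 human breast cancer cells carrying an MMTV luciferase reporter; series mostly up to about 92 µM; nearly all actives have a fitted effect of over 25% in size.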 Summed up:
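Cells: MDA-kb2 (MMTV-luc, AR and GR elements), 3,000/well, 5 hr settle. Added: nilutamide 3.0uM final, then compounds (15 conc.). Incubation: 16 hr, 37C, no CO2. Read-out: CellTiter-Fluor, 1 hr, fluorescence.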

The nature of assay [10]: qHTS assay to identify small molecule agonists of the estrogen receptor beta (ER-beta) signaling pathway - cell viability counter screen (AID 1259380). Further: nearly all actives have a fitted effect of over 30% in size. Summed up: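 HEK293T ER-beta-UAS-bla; 2% CS-FBS; 6 hr pre-plate, 16 hr cpd at 37C/5% CO2; LiveBLAzer read first, then CellTiter-Glo 30 min RT, luminescence.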
A short description of assay [11]: qHTS assay to identify small molecule antagonists of the estrogen receptor beta (ER-beta) signaling pathway - cell viability counter screen (AID 1259382).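 Further: HEK293T cells carrying ER-beta-UAS-bla reporter stimulated with estradiol; series mostly up to about 92 µM; nearly all actives have a fitted effect of over 55% in size.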 The procedure, abridged:
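Cells: ER-beta-UAS-bla HEK293T, 2,000/well, 2% CS-FBS, 6 hr settle. Cpd + E2 (1nM final), 16 hr, 37C/5% CO2. Bla FRET substrate 2 hr RT, then CellTiter-Glo 30 min RT, luminescence.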

A short description of assay [12]: qHTS assay to identify small molecule agonists or antagonists of the thyroid stimulating hormone receptor (TSHR) signaling pathway - wild type cell line counter screen (AID 1259384; calls by dose curve). Summed up:
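Counter screen in untransfected Hek293: compounds (15-point titration, triplicate) plus phosphodiesterase inhibitor Ro20-1724 added after 18 h plating; 30 min RT. Intracellular cAMP via competitive d2/cryptate immunoassay, 1 h incubation.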

Assay [13] has as its target Thyrotropin receptor (Homo sapiens) (UniProt P16473). Description: qHTS assay to identify small molecule antagonists of the thyroid stimulating hormone receptor (TSHR) signaling pathway (AID 1259385; calls by dose curve; further: nearly all actives have a fitted effect of over 20% in size). The procedure, abridged:
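Antagonist mode: compound-treated TSHR-expressing HEK293 cells were stimulated with 1.5 ng/mL TSH (final) in presence of Ro20-1724 for 30 min at RT. HTRF cAMP detection after 1 h; each compound tested at 15 concentrations, triplicate.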

Assay [14] is described as follows: qHTS assay to identify small molecule agonists of the estrogen receptor alpha (ER-alpha) signaling pathway in the presence of an antagonist - cell viability counter screen (AID 1259386).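 Further: series mostly up to about 92 µM; cells exposed to compounds for 22 h at 37 °C before the viability read; nearly all actives have a fitted effect of over 30% in size.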 The procedure, abridged:
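VM7Luc4E2, stripped-serum pre-culture 5 d; 24hr plating; +ICI-182,780 10.0nM final; cpds 15 conc, 22hr, 37C/5% CO2; CellTiter-Fluor added at 21hr, fluorescence 1hr later.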

Assay [15] concerns the target Estrogen receptor beta (Homo sapiens) (UniProt Q92731). Briefly: qHTS assay to identify small molecule agonists of the estrogen receptor beta (ER-beta) signaling pathway (AID 1259377; active means well fitted activation curve with a large enough effect in the signal ratio in the repeat runs, not every such curve was filed as active; the % refers to the signal ratio). The procedure, abridged:
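Screening used GripTite ER-beta-UAS-bla cells held in 2% charcoal-stripped FBS medium. After overnight (16 hr) compound incubation at 37C, beta-lactamase activity was detected with a FRET substrate by fluorescence.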

The target is the same in assay [16]. Description: qHTS assay to identify small molecule antagonists of the estrogen receptor beta (ER-beta) signaling pathway (AID 1259378; active means well fitted inhibition curve with a large enough effect in the signal ratio in the repeat runs, not every such curve was filed as active; the % refers to the signal ratio; further: potency means the concentration at half of the fitted maximal effect). The procedure, abridged: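 Antagonist mode: compounds added to beta-lactamase reporter HEK293T ER-beta-UAS cells stimulated with E2 (1nM final), 16 hr at 37C. LiveBLAzer B/G FRET substrate, 2 hours room temperature, fluorescence read-out.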

Assay [17] concerns the target Estrogen receptor (Homo sapiens) (UniProt P03372). Description: qHTS assay to identify small molecule antagonists of the estrogen receptor alpha (ER-alpha) signaling pathway using the BG1 cell line in the presence of 0.1 nM 17-beta-estradiol (AID 1259244). Further: nearly all actives have a fitted effect of over 50% in size. The procedure, abridged:
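Cells: VM7Luc4E2, endogenous ER-alpha, 4x ERE-luc stable. Pre-culture 5 d, phenol red-free, charcoal-stripped FBS. Plated 24 h, compound + E2 0.1 nM final, 22 h 37C/5% CO2. Readout ONE-Glo luminescence.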

For assay [18] the target is unchanged. Description: qHTS assay to identify small molecule agonists of the estrogen receptor alpha (ER-alpha) signaling pathway in the presence of an antagonist (AID 1259383; calls by dose curve; further: top concentration of the series differs between compounds; nearly all actives have a fitted effect of over 15% in size). The procedure, abridged: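 VM7Luc4E2, endog. ER-alpha + 4×ERE-luc; charcoal-stripped FBS, phenol red-free, 5 d; 24hr plating; +10.0nM ICI-182,780 (final); cpds 15 conc, 22hr, 37C/5% CO2; ONE-Glo luminescence.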
On the % scale 0 is the no-effect control and ±100 the full control effect.

Estrogen receptor beta (Homo sapiens), sequence (Q92731 whole entry, looked up): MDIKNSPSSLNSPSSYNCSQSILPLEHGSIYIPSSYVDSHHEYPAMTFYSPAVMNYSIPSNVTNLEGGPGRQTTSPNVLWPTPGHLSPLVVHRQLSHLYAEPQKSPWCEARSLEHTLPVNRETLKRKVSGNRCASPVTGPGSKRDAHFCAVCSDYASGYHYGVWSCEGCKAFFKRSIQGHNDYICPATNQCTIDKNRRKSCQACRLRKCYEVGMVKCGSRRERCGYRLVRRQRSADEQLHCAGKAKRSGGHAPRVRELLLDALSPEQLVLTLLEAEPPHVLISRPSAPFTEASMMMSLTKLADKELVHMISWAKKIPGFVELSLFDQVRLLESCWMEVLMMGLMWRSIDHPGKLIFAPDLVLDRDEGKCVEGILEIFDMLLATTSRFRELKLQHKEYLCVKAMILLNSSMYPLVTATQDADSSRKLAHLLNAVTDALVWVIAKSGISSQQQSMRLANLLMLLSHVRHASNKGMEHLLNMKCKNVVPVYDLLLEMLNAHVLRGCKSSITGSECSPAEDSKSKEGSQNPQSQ
Thyrotropin receptor (Homo sapiens), sequence (P16473 whole entry, looked up): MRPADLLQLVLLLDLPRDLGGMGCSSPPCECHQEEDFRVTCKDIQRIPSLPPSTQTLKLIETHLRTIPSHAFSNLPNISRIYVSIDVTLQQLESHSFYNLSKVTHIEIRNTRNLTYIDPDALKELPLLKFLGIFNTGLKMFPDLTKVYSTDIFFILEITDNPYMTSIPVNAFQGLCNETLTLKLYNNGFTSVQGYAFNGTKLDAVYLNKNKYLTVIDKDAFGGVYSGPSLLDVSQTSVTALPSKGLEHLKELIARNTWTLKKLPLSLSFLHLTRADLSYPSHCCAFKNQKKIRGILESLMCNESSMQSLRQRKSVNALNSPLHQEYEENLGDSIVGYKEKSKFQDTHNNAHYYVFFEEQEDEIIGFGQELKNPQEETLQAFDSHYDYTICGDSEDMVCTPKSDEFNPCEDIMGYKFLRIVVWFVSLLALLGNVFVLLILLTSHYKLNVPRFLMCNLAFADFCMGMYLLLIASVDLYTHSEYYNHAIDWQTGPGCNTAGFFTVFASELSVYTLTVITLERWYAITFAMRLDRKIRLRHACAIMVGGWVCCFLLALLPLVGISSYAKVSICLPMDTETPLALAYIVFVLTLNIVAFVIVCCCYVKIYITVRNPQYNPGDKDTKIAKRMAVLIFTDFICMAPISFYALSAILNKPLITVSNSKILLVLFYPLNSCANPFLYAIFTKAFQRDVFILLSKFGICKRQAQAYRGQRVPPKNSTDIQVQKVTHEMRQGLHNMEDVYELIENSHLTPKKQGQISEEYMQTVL
Estrogen receptor (Homo sapiens), sequence (P03372 whole entry, looked up): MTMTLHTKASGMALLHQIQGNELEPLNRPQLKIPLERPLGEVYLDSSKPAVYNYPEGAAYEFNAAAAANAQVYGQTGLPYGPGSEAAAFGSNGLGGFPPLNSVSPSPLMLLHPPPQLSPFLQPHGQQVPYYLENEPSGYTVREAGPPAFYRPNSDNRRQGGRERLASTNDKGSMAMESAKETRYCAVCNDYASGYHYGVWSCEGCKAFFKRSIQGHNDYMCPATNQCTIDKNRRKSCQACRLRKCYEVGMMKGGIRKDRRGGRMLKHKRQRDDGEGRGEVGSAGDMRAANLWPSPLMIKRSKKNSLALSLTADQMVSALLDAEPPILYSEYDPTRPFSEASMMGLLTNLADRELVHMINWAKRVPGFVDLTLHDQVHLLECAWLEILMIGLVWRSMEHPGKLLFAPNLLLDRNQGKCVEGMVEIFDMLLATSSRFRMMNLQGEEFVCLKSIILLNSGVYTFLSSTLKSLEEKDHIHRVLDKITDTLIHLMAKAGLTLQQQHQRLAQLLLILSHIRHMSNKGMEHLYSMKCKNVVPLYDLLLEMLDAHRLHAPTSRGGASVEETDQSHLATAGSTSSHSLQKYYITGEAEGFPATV

On to `O=C(O)[C@@H]1CSCN1`, for which the result in [1], in assay [2], in assay [4], in assay [11] and in [12] was inactive. Moreover, the Potency entry in assay [3], in [5], in assay [6], in [7], in assay [8] and in assay [9] was “inactive” in each case. The Potency result in [10], in assay [13] and in [14] was “inactive” each time.
For the molecule `CCCN(CCC)C(=O)C(CCC(=O)O)NC(=O)c1ccccc1` (configuration not stated), the outcome in assay [1], in assay [2], in [4] and in assay [11] was inactive. Besides, the Potency result in assay [3], in assay [5], in assay [6], in [7], in assay [8] and in assay [9] was “inactive” in each case. Moreover, the Potency entry in [10] and in assay [14] was “inactive” in each case.
Regarding `O=C(O)[C@@H](O)[C@H](O)[C@H](O)[C@@H](O)C(=O)O`, the outcome in [1], in assay [2], in assay [4], in assay [11] and in assay [12] was inactive. The Potency entry in [3], in assay [5], in [6], in assay [7], in assay [8] and in assay [9] was “inactive” throughout. The Potency result in [10], in assay [13] and in assay [14] was “inactive” in each case.
For the molecule `NCCC(O)(P(=O)(O)O)P(=O)(O)O`, the outcome in assay [1], in assay [2], in [4], in assay [15], in [11] and in assay [12] was inactive. In addition, the Potency result in assay [3], in [5], in assay [6], in [7], in assay [8] and in [16] was “inactive” throughout. Further, the Potency entry in [9], in [10], in [13] and in assay [14] was “inactive” throughout.
In the case of `CC1(C)S[C@@H]2[C@H](NC(=O)C(C(=O)O)c3ccccc3)C(=O)N2[C@H]1C(=O)O` (some centres not stated), the result in [1], in [2], in assay [4] and in assay [11] was inactive. The Potency entry in assay [3], in assay [5], in assay [6], in assay [7], in assay [8] and in [9] was “inactive” throughout. Moreover, the Potency entry in [10] and in assay [14] was “inactive” in each case.
Take `CCCCCCCCCCCCCCCCOP(=O)([O-])OCC[N+](C)(C)C`: the outcome in assay [1], in assay [2], in assay [4], in assay [15], in assay [11] and in [12] was inactive. For the same molecule, the Potency result in assay [3], in assay [5], in [6], in assay [7], in assay [8] and in [9] was “inactive” in each case. Further, the Potency result in assay [13] and in assay [14] was “inactive” in each case.
Turning to `CC1=CC(=O)CC(C)(C)C1=O`, the outcome in assay [1], in [15] and in assay [11] was inactive. In addition, the Potency result in assay [17], in [5], in [6], in [7], in assay [8] and in [16] was “inactive” throughout. Also, the Potency result in assay [9], in assay [10], in assay [18], in assay [13] and in assay [14] was “inactive” in each case.
Turning to `O=C(O)CN(CCN(CC(=O)O)CC(=O)O)CCN(CC(=O)O)CC(=O)O`, the viability change, negative = cytotoxic is 3.41% [at 19 µM] in assay [1], -18.4% [at 19 µM] in assay [5] and -7.04% [at 19 µM] in assay [6]. For the same molecule, the result in [2] was inactive. Also, the activity change, negative = inhibition in assay [3] is 3.25% [at 19 µM]; in assay [8], -28.7% [at 19 µM]. In addition, the activity change, negative = cytotoxicity in assay [4] was 3.61% [at 19 µM]; in assay [9], -0.118% [at 19 µM]; in assay [14] it was -0.23% [at 19 µM]. In addition, the activity change in assay [7] is 0.166% [at 18.9 µM, active compounds read high]. In assay [15], the activation was -4.18% [at 19 µM]. In addition, the Potency in assay [16] was 5.8 µM (active).
As for `NC(=O)Cc1cccc(C(=O)c2ccccc2)c1N`, the result in assay [1], in assay [4] and in [11] was inactive. Besides, in assay [2], the PLD induction was -0.295% [at 7.66 µM]. The Potency entry in assay [3], in [5], in assay [6], in [7], in assay [8] and in [16] was “inactive” in each case. Besides, the Potency entry in [9], in [10] and in [14] was “inactive” in each case.
Take `NC1=NCC2c3ccccc3Cc3ccccc3N12` (configuration not stated): the result in [1], in [2], in [4] and in [11] was inactive. Also, the Potency result in assay [3], in assay [5], in [6], in assay [7], in assay [9] and in assay [10] was “inactive” in each case. Moreover, the Potency result in [14] is “inactive”.
